Source: PubChem BioAssay
Calls of active or inactive are those of the source.

Experiments:
[1] = compound effects on lung adenocarcinoma cell viability – A549, calcein-AM fluorescence, 48 h, basal, profiling panel (AID 1162); details: higher = more signal
[2] = compound effects on differentiated 3T3-L1 adipocyte viability – cell-based, 3T3-L1 adipocytes, calcein-AM fluorescence, 48 h, basal, profiling panel (AID 1163); details: 3T3-L1 adipocytes viability, higher = more signal
[3] = compound effects on hepatocellular carcinoma cell viability – HepG2, calcein-AM fluorescence, 48 h, basal, profiling panel (AID 1164); details: higher = more signal
[4] = compound effects on multiple myeloma cell viability – MM1S, calcein-AM fluorescence, 48 h, basal, profiling panel (AID 1165); details: higher = more signal;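 also: viability of MM1S multiple myeloma cells under basal unstimulated conditions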
[5] = calcein-AM signal in unstimulated myeloma cells – cell-based, calcein-AM fluorescence, 48 h, PK04 Diversity Set, profiling panel (AID 1166); details: RPMI8226 myeloma viability, higher = more signal;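 also: cells grown under basal conditions without added stimulus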
[6] = JC-1 mitochondrial signal, unstimulated HepG2 cells – cell-based, JC-1 fluorescence, 24 h, 100 nL compound, profiling panel (AID 1167); details: HepG2 mitochondrial potential, higher = more signal
[7] = JC-1 mitochondrial signal, unstimulated adipocytes – cell-based, JC-1 fluorescence, 3T3-L1 adipocytes, 24 h, 100 nL compound, profiling panel (AID 1168); details: JC-1 mitochondrial fluorescence, higher = more signal, called active from +8 up or from −8 down
[8] = JC-1 mitochondrial signal, unstimulated myeloma cells – cell-based, JC-1 fluorescence, RPMI8226, 24 h, 100 nL compound, profiling panel (AID 1169); details: JC-1 mitochondrial potential fluorescence, higher = more signal
[9] = JC-1 mitochondrial signal, unstimulated MM1S myeloma – cell-based, JC-1 fluorescence, 24 h, 100 nL compound, profiling panel (AID 1170); details: MM1S mitochondrial potential, higher = more signal
[10] = resazurin metabolic signal in A549 cells – cell-based, resazurin fluorescence, 24 h, PK04 Diversity Set, profiling panel (AID 1171); details: A549 viability, higher = more signal, called active from +8 up or from −8 down
Also: test concentration not given here.

Structure (SMILES) | z-score [1] | z-score [2] | z-score [3] | z-score [4] | z-score [5] | z-score [6] | z-score [7] | z-score [8] | z-score [9] | z-score [10]
CC(C)[C@H](NC(=O)OC(C)(C)C)[C@@H](O)CC(=O)C(C)(C)C | -0.0305 | -1.02 | 0.483 | 0.514 | -0.0779 | 0.136 | -0.148 (inactive) | -0.988 | -1.13 | -0.242 (inactive)
C=C(C)C(=O)OC[C@H]1CN2[C@@H](CC[C@@H](C)[C@@H]2c2ccc(Br)cc2)C(=O)O1 | 0.824 | 0.278 | 1.33 | 0.244 | -1.34 | 0.393 | -0.142 (inactive) | -0.521 | -0.197 | 0.634 (inactive)
O=C1C[C@@H](O)[C@@H](O)[C@@H]2[C@@H]3C(=O)N(Cc4ccccc4)C(=O)[C@@H]3CC[C@H]12 | -0.801 | 0.241 | 0.175 | -0.0999 | 0.549 | -0.511 | -0.919 (inactive) | 0.0436 | -0.281 | -0.673 (inactive)
COc1ccc(O[C@H]2C=C[C@@H](C#Cc3ccccc3)O[C@@H]2CO)cc1 | -0.167 | 0.956 | -1.03 | -3.57 | -3.67 | -1.19 | -0.252 (inactive) | -0.891 | -1.46 | 0.447 (inactive)
O=C1C2=CC[C@H]3C(=O)N(C[C@@H]4CCCO4)C(=O)[C@H]3[C@H]2[C@H](O)[C@@H]2O[C@H]12 | 0.144 | -0.579 | -0.228 | -3.11 | -3.32 | -0.549 | 0.465 (inactive) | -0.836 | -3.04 | -0.824 (inactive)
CO[C@@H]1COC(=O)[C@@H]2CCCN2C(=O)[C@@H](C)COC(=O)CCC[C@H]1C | -0.0294 | -0.0132 | 0.586 | -0.407 | 0.498 | -0.189 | -2.2 (inactive) | -0.0065 | -1.2 | -1.07 (inactive)
COc1ccc(COC(=O)NN=C2C[C@@H](O)[C@@H](O)[C@@H]3[C@@H]4C(=O)N(C[C@@H]5CCCO5)C(=O)[C@@H]4CC[C@@H]23)cc1 | 0.795 | -0.825 | 0.245 | -0.657 | 0.51 | 0.567 | 0.658 (inactive) | -0.252 | -1.38 | -0.547 (inactive)
CO[C@@H]1COC(=O)[C@H](CCSC)NC(=O)CC=C[C@@H](C)COC(=O)[C@@H]2CCCN2C(=O)CC=C[C@H]1C | -0.25 | -0.094 | 0.182 | 0.105 | 0.339 | 0.754 | 0.579 (inactive) | -0.79 | 0.326 | 0.285 (inactive)
CC(CCN1CCCCc2nc(C)c(C)cc21)=NOC[C@@H](O)[C@H]1O[C@@H]2OC(C)(C)O[C@@H]2[C@H]1O | -0.638 | -0.566 | -1.33 | -0.22 | -0.177 | -0.536 | -1.31 (inactive) | -0.0542 | -0.477 | 0.0214 (inactive)
COc1ccc(COC(=O)NN=C2C[C@@H](O)[C@@H](O)[C@@H]3[C@@H]4C(=O)N(C(C)(C)C)C(=O)[C@@H]4CC[C@@H]23)cc1 | 0.901 | 0.514 | -0.777 | 0.569 | -0.448 | -1.08 | -1.14 (inactive) | -0.379 | 0.34 | 0.259 (inactive)
CC(C)[C@@H](OCc1ccccc1)[C@H](C)C=NO[C@@H](C)c1cn([C@H](CO)Cc2ccccc2)nn1 | 0.0751 | 0.143 | -0.112 | -0.265 | 0.0853 | -0.944 | -1.54 (inactive) | 0.362 | -0.318 | -0.877 (inactive)
CC(C)[C@@H](OCc1ccccc1)[C@H](C)C=NOC[C@@H](O)[C@H]1O[C@@H]2OC(C)(C)O[C@@H]2[C@H]1O | -0.205 | -0.132 | -0.292 | 0.592 | 0.322 | -0.719 | -1.58 (inactive) | 0.13 | 0.461 | -0.665 (inactive)
O=C1C[C@@H](O)[C@@H](O)[C@@H]2[C@@H]3C(=O)N(c4ccc(F)cc4F)C(=O)[C@@H]3CC[C@H]12 | -0.529 | 1.42 | 0.0181 | -0.141 | -0.0202 | -0.541 | -0.922 (inactive) | 0.0715 | 0.448 | -0.715 (inactive)
CCOC(=O)NN=C1C[C@@H](O)[C@@H](O)[C@@H]2[C@@H]3C(=O)N(C[C@@H]4CCCO4)C(=O)[C@@H]3CC[C@H]12 | -0.0295 | 0.127 | -1.17 | -0.0085 | 0.121 | -0.686 | -0.408 (inactive) | -0.38 | -0.229 | 0.159 (inactive)
COC(=O)[C@H](C)NC(=O)CCC1CC(OC(=O)NCc2cccc3ccccc23)CC2(CCCC(COC(=O)NCCc3ccccc3OC)O2)O1 (stereo not given in full) | -0.932 | -1.02 | -1.44 | -3.38 | -1.79 | -0.525 | -0.309 (inactive) | 0.179 | -1.33 | 0.642 (inactive)
COc1ccc2c(c1)O[C@@H](c1cccc(C(F)(F)F)c1)[C@H](O)C2=O | 0.759 | -0.941 | -0.294 | -0.277 | 1.29 | -1.25 | 0.0155 (inactive) | -0.239 | -0.724 | -0.536 (inactive)
O=C1[C@H]2[C@H]3[C@H](O)[C@H](O)CC(=NOC[C@@H](O)COCc4ccco4)[C@@H]3CC[C@H]2C(=O)N1C1CCCCC1 | 0.0095 | 0.272 | 0.444 | 0.0224 | -0.002 | -0.82 | -0.181 (inactive) | -0.422 | -0.891 | 0.014 (inactive)

Structure (SMILES) | z-score [1] | z-score [2] | z-score [3] | z-score [4] | z-score [5] | z-score [6] | z-score [7] | z-score [8] | z-score [9] | z-score [10]
COc1ccc(COC(=O)NN=C2C[C@@H](O)[C@@H](O)[C@@H]3[C@@H]4C(=O)N([C@@H](C)c5ccccc5)C(=O)[C@@H]4CC[C@H]23)cc1 | -0.0502 | 0.155 | -0.791 | 0.145 | -0.486 | -0.888 | -0.653 (inactive) | -0.0767 | 0.493 | 0.541 (inactive)
CCN1C(=O)[C@H]2[C@H]3[C@H](O)[C@H](O)CC(=NO[C@H](C)c4cn([C@H](CO)Cc5ccccc5)nn4)[C@@H]3CC[C@H]2C1=O | 1.01 | -0.922 | 0.211 | -0.824 | 0.065 | -0.471 | -1.16 (inactive) | 0.271 | -0.343 | -1.13 (inactive)
CO[C@H]1COC(=O)CCC[C@H](C)[C@@H](OC)COC(=O)CC=C[C@@H]1C | 0.0792 | 0.751 | 0.205 | 0.105 | 0.471 | -0.503 | -0.713 (inactive) | -0.483 | -0.866 | 0.0382 (inactive)
CCOC(=O)[C@H](Cc1ccccc1)NC(=O)CCC1CC(OC(=O)NCc2cccc3ccccc23)CC2(CCCC(COC(=O)NCCOc3ccccc3)O2)O1 (stereo not given in full) | 0.128 | 0.0331 | -0.175 | 0.992 | -0.634 | 0.161 | 0.0327 (inactive) | 0.113 | -0.883 | 0.0235 (inactive)
CO[C@@H]1COC(=O)CC=C[C@H](C)[C@H](OC)COC(=O)[C@@H]2CCCN2C(=O)CC=C[C@H]1C | -0.125 | 0.846 | -0.138 | 0.0805 | -0.822 | 1.07 | 0.332 (inactive) | 0.114 | 1.03 | -0.541 (inactive)
CCCNC(=O)OC[C@H]1O[C@H](CCON=C[C@@H](NS(=O)(=O)c2ccc(C)cc2)[C@H](C)C=CCC(=O)OC)C=C[C@@H]1Oc1ccc(OC)cc1 | -0.321 | 0.973 | -1.18 | -0.0312 | -0.773 | 0.421 | -2.4 (inactive) | -0.806 | 0.364 | 0.141 (inactive)
CCN1C(=O)[C@H]2[C@H]3[C@H](O)[C@H](O)CC(=NNC(=O)OCc4ccccc4)[C@H]3CC[C@H]2C1=O | -0.365 | 0.888 | -0.0764 | -1.59 | 0.507 | -0.559 | -0.978 (inactive) | 0.083 | 0.409 | -0.218 (inactive)
O=C1CCCC=C1C(O)C1CCCCC1 (stereo not given) | -0.586 | -0.464 | -0.22 | 0.766 | -0.241 | -0.86 | -1.15 (inactive) | -0.121 | 0.327 | 0.436 (inactive)
CCOC(=O)CCN1C(=O)[C@H]2[C@H]3[C@H](O)[C@H](O)CC(=NO[C@@H]4O[C@H](CO)[C@@H](O)[C@H](O)[C@H]4O)[C@@H]3CC[C@H]2C1=O | 0.816 | -0.0641 | 1.19 | -0.269 | 0.238 | -0.0782 | -0.0421 (inactive) | 0.577 | -1.45 | -0.765 (inactive)
CCC1=NOC(CCC2CC(OC(=O)NCc3cccc4c3OCO4)CC3(CCCC(COC(=O)NCCc4ccc(Cl)cc4)O3)O2)C1 (stereo not given) | -0.584 | -0.55 | -0.303 | 0.396 | -0.961 | -0.803 | 0.453 (inactive) | 0.0772 | -0.398 | 0.137 (inactive)
CCOC(=O)CCN1C(=O)[C@H]2[C@H]3[C@H](O)[C@H](O)CC(=NNC(=O)OCC)[C@H]3CC[C@H]2C1=O | -1.19 | 0.895 | -0.418 | -2.14 | -3.78 | -0.357 | -1.19 (inactive) | -0.541 | 0.0724 | -0.698 (inactive)
CCOC(=O)[C@H](CC(C)C)NC(=O)CCC1CC(OC(=O)NCCc2ccc(F)cc2)CC2(CCCC(COC(=O)NCCCN3CCCC3=O)O2)O1 (stereo not given in full) | 0.332 | -1.03 | 0.0317 | -0.528 | -1.8 | -0.556 | -0.139 (inactive) | -0.912 | 0.131 | 0.601 (inactive)
CCCNC(=O)OC[C@H]1O[C@H](CCON=C[C@@H](C)[C@H](OCc2ccccc2)C(C)C)C=C[C@@H]1Oc1ccc(OC)cc1 | 0.544 | -0.0223 | 1.72 | 0.0415 | -0.0657 | 0.479 | 0.024 (inactive) | 0.499 | -0.627 | 0.743 (inactive)
C#CCCCON=C1[C@H]2CCn3c(=O)n([C@@H](CC)c4ccccc4)c(=O)n3[C@H]2[C@H](O)[C@@H]2O[C@H]12 | 0.0523 | 0.44 | -0.129 | -1.77 | -0.0952 | -0.696 | 0.123 (inactive) | -0.547 | -0.662 | 0.43 (inactive)
O=C1CCCC=C1C(O)c1ccc([N+](=O)[O-])cc1 (stereo not given) | -0.419 | -0.388 | -0.0678 | -0.629 | 0.372 | -0.614 | -0.0489 (inactive) | 0.566 | 0.502 | -0.258 (inactive)
CC(=O)OC[C@H]1O[C@H](C#CCC2CCCCC2)C=C[C@@H]1OC(C)=O | 0.422 | -0.654 | 0.503 | -3.48 | -3.35 | -1.1 | -0.185 (inactive) | -0.605 | -1.99 | -0.389 (inactive)
